Results as given in PubChem BioAssay (NCI).
About 79,000 compounds went through this panel and 15% of them were active in at least one assay; those are over-represented in the sample as a whole. The source made the active and inactive calls. No stated cut-off is given here; in the data, active means growth inhibition above about 70%; inactive means the rest.

Tests used:
[1] = NCI Yeast Anticancer Drug Screen. Data for the mec2-1 strain (AID 157); conditions: S. cerevisiae mec2-1 strain, active compounds read high
How it was run: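 mec2-1 yeast strain, carrying an alteration in DNA damage repair or cell cycle control, was exposed to compounds; growth inhibition was measured relative to vehicle-treated controls.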

[2] = NCI Yeast Anticancer Drug Screen. Data for the rad14 strain (AID 159);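 further: 0% = growth of vehicle-treated control cultures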; conditions: S. cerevisiae rad14 strain growth inhibition, active compounds read high
How it was run: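 Here, inhibition of yeast growth was measured after compound exposure, using a strain with a genetic defect in DNA damage repair and vehicle-treated cultures as the reference.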

[3] = NCI Yeast Anticancer Drug Screen. Data for the sgs1 mgt1 strain (AID 161);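 further: 0% = growth of cultures given vehicle only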; conditions: S. cerevisiae sgs1 mgt1 strain, active compounds read high
How it was run: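 Compounds are added to genetically altered yeast, and growth is compared with cultures given vehicle alone to give percent inhibition.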

[4] = NCI Yeast Anticancer Drug Screen. Data for the CLN2oe strain (AID 163);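 further: 0% = growth of vehicle-only control cultures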; conditions: S. cerevisiae CLN2oe strain, active compounds read high
How it was run: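 Yeast cells carrying a defined cell-cycle control alteration were exposed to test compounds. Growth inhibition was scored against vehicle-treated control cultures.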

[5] = NCI Yeast Anticancer Drug Screen. Data for the cln2 rad14 strain (AID 165);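 further: 0% = growth equal to vehicle treated cultures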; conditions: S. cerevisiae cln2 rad14 strain, active compounds read high
How it was run: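 Yeast carrying cln2 and rad14 alterations (cell cycle control and DNA damage repair) were exposed to compounds. Growth inhibition was measured against vehicle-treated controls.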

[6] = NCI Yeast Anticancer Drug Screen. Data for the bub3 strain (AID 167); conditions: S. cerevisiae bub3 mutant strain, active compounds read high
How it was run: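 Whole-cell yeast assay. The mutant strain was incubated with compounds, and growth inhibition was determined by comparison with vehicle-treated cells.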

[7] = NCI Yeast Anticancer Drug Screen. Data for the wt2 strain (AID 169);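 further: 0% = growth of vehicle-treated yeast cultures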; conditions: S. cerevisiae wt2 strain growth inhibition, active compounds read high
How it was run: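 Yeast cells were exposed to test compounds, and growth inhibition was measured relative to vehicle-treated controls.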

[8] = NCI Yeast Anticancer Drug Screen. Data for the mlh1 strain (AID 171);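 further: 0% = growth of vehicle-treated control cultures of the same strain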; conditions: S. cerevisiae mlh1 strain growth inhibition, active compounds read high
How it was run: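 Yeast carrying a defined genetic alteration in DNA damage repair or cell cycle control were exposed to test compounds. Growth inhibition was measured relative to vehicle-treated controls.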

[9] = NCI Yeast Anticancer Drug Screen. Data for the mlh1 rad18 strain (AID 175); conditions: S. cerevisiae mlh1 rad18 strain growth inhibition, active compounds read high
How it was run: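 Growth inhibition of the yeast strain was measured after compound exposure and expressed relative to vehicle-treated controls. The strain carries defined defects in DNA damage repair.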

[10] = NCI Yeast Anticancer Drug Screen. Data for the rad18 strain (AID 177); conditions: S. cerevisiae rad18 mutant growth inhibition, active compounds read high
How it was run: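 Yeast carrying a defined DNA damage repair alteration were exposed to compounds. Growth inhibition was expressed relative to vehicle-treated controls.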

[11] = NCI Yeast Anticancer Drug Screen. Data for the rad52 strain (AID 147);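 further: 0% = growth of vehicle-treated control cultures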; conditions: S. cerevisiae rad52 mutant growth inhibition, active compounds read high
How it was run: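 Yeast strain carrying a DNA damage repair alteration was exposed to test compounds. Growth inhibition was measured relative to vehicle-treated controls.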

[12] = NCI Yeast Anticancer Drug Screen. Data for the wt1 strain (AID 149);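 further: 0% = growth of vehicle-treated wt1 cultures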; conditions: S. cerevisiae wt1 strain (SPY 50644) growth inhibition, active compounds read high
How it was run: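 Measured: growth of wt1 yeast under compound versus vehicle treatment, reported as inhibition.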

[13] = NCI Yeast Anticancer Drug Screen. Data for the rad50EPP+ strain (AID 151);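 further: 0% = growth of vehicle-treated control cultures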; conditions: S. cerevisiae rad50 mutant strain, active compounds read high
How it was run: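 Yeast strain carrying rad50 alteration (rad50EPP+) exposed to compounds; growth inhibition measured relative to vehicle-treated controls.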

[14] = NCI Yeast Anticancer Drug Screen. Data for the mgt1 strain (AID 153); conditions: S. cerevisiae mgt1 mutant growth inhibition, active compounds read high
How it was run: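 Yeast mgt1 strain (DNA repair/cell-cycle alteration panel) exposed to compounds; growth inhibition measured relative to vehicle-treated controls.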

[15] = NCI Yeast Anticancer Drug Screen. Data for the rad50 strain (AID 155);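 further: 0% = growth of vehicle-only cultures of the same strain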; conditions: S. cerevisiae rad50 strain growth inhibition, active compounds read high
How it was run: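 Growth of the mutant yeast was measured after compound exposure and referenced to vehicle-treated cultures.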

[16] = at 5.0 µM (retest, dose inferred, filed as 0.5)
[17] = at 50.0 µM (retest, dose inferred, filed as 5.0)

Measured: growth inhibition

CCOP(=O)(OCC)/C(C#N)=C\c1cccc2ccccc12
inactive: [1]; [16] -19% | [1]; at 11.0 µM 15% | [2]; at 1.2 µM -8% | [2]; at 3.7 µM -13% | [2]; at 11.0 µM -25% | [3]; [16] 53% | [4]; at 1.2 µM 13% | [4]; at 3.7 µM 2% | [4]; at 11.0 µM -7% | [4]; at 33.0 µM 59% | [5]; [16] 12% | [6]; at 1.2 µM -29% | [6]; at 3.7 µM -13% | [6]; [16] -3% | [6]; at 11.0 µM -41% | [7]; at 1.2 µM -6% | [7]; at 3.7 µM -2% | [7]; at 11.0 µM 2% | [8]; at 1.2 µM 11% | [8]; at 3.7 µM 10% | [8]; at 11.0 µM 17% | [9]; [16] -13% | [10]; at 1.2 µM 15% | [10]; at 3.7 µM 21% | [10]; at 11.0 µM 47%
active: [1]; at 33.0 µM 85% | [1]; [17] 93% | [1]; at 50.0 µM 88.2% | [1]; at 100.0 µM 98% | [2]; at 33.0 µM 87% | [2]; at 100.0 µM 97% | [3]; [17] 90% | [3]; at 50.0 µM 89.2% | [4]; at 100.0 µM 98% | [5]; [17] 93% | [5]; at 50.0 µM 88.8% | [6]; at 33.0 µM 83% | [6]; [17] 95% | [6]; at 50.0 µM 89.2% | [6]; at 100.0 µM 97% | [7]; at 33.0 µM 82% | [7]; at 100.0 µM 98% | [8]; at 33.0 µM 89% | [8]; at 100.0 µM 98% | [9]; [17] 95% | [9]; at 50.0 µM 86.2% | [10]; at 33.0 µM 95% | [10]; at 100.0 µM 98%

COc1ccc2nc(CCc3ccccc3)ccc2c1
inactive: [11]; at 1.2 µM -18% | [11]; at 3.7 µM -25% | [11]; at 11.0 µM -14% | [11]; at 33.0 µM -7% | [12]; at 1.2 µM -5% | [12]; at 3.7 µM -7% | [12]; at 11.0 µM -1% | [12]; at 33.0 µM -7% | [13]; at 1.2 µM -7% | [13]; at 3.7 µM -9% | [13]; at 11.0 µM 11% | [13]; at 33.0 µM 26% | [13]; at 100.0 µM 34% | [14]; at 1.2 µM -9% | [14]; at 3.7 µM -7% | [14]; at 11.0 µM -6% | [14]; at 33.0 µM -5% | [14]; at 100.0 µM 35% | [15]; at 1.2 µM -20% | [15]; at 3.7 µM -21% | [15]; [16] -6% | [15]; at 11.0 µM -27% | [15]; at 33.0 µM -8% | [15]; [17] 55% | [15]; at 50.0 µM 69.3% | [1]; at 1.2 µM -7% | [1]; at 3.7 µM -5% | [1]; [16] -7% | [1]; at 11.0 µM -8% | [1]; at 33.0 µM -11% | [1]; at 100.0 µM 50% | [2]; at 1.2 µM 3% | [2]; at 3.7 µM -8% | [2]; at 11.0 µM 11% | [2]; at 33.0 µM 2% | [3]; [16] 5% | [4]; at 1.2 µM -12% | [4]; at 3.7 µM -13% | [4]; at 11.0 µM -18% | [4]; at 33.0 µM -16% | [4]; at 100.0 µM 20% | [5]; [16] -6% | [5]; [17] -1% | [5]; at 50.0 µM -7.95% | [6]; at 1.2 µM -6% | [6]; at 3.7 µM 6% | [6]; [16] 14% | [6]; at 11.0 µM 12% | [6]; at 33.0 µM 34% | [7]; at 1.2 µM 5% | [7]; at 3.7 µM 4% | [7]; at 11.0 µM 20% | [7]; at 33.0 µM 39% | [8]; at 1.2 µM -15% | [8]; at 3.7 µM -10% | [8]; at 11.0 µM -12% | [8]; at 33.0 µM -14% | [9]; [16] -6% | [9]; at 50.0 µM 30.9% | [10]; at 1.2 µM -11% | [10]; at 3.7 µM -12% | [10]; at 11.0 µM -13% | [10]; at 33.0 µM -19%
active: [11]; at 100.0 µM 96% | [12]; at 100.0 µM 96% | [15]; at 100.0 µM 94% | [1]; [17] 81% | [1]; at 50.0 µM 84.7% | [2]; at 100.0 µM 95% | [3]; [17] 87% | [3]; at 50.0 µM 84.1% | [6]; [17] 78% | [6]; at 50.0 µM 87.7% | [6]; at 100.0 µM 88% | [7]; at 100.0 µM 99% | [8]; at 100.0 µM 91% | [9]; [17] 70% | [10]; at 100.0 µM 92%

CCC(=O)Nc1ccc(N=NN(C)C)cc1
inactive: [11]; at 1.2 µM -9% | [11]; at 3.7 µM -12% | [11]; at 11.0 µM -13% | [12]; at 1.2 µM -1% | [12]; at 3.7 µM 2% | [12]; at 11.0 µM 3% | [12]; at 33.0 µM 47% | [13]; at 1.2 µM -10% | [13]; at 3.7 µM -30% | [13]; at 11.0 µM -21% | [13]; at 33.0 µM 65% | [14]; at 1.2 µM -2% | [14]; at 3.7 µM -9% | [14]; at 11.0 µM -5% | [14]; at 33.0 µM -9% | [14]; at 100.0 µM 45% | [15]; at 1.2 µM -61% | [15]; at 3.7 µM -23% | [15]; [16] -146% | [15]; at 11.0 µM -20% | [15]; at 33.0 µM 24% | [15]; [17] 45% | [1]; at 1.2 µM -5% | [1]; at 3.7 µM -5% | [1]; [16] -49% | [1]; at 11.0 µM -5% | [1]; at 33.0 µM 17% | [2]; at 1.2 µM -3% | [2]; at 3.7 µM -7% | [2]; at 11.0 µM -1% | [2]; at 33.0 µM 23% | [3]; [16] -65% | [3]; [17] 37% | [3]; at 50.0 µM 69.9% | [4]; at 1.2 µM -11% | [4]; at 3.7 µM -9% | [4]; at 11.0 µM -11% | [4]; at 33.0 µM 21% | [5]; [16] -56% | [5]; [17] 55% | [5]; at 50.0 µM 48.2% | [6]; at 1.2 µM -9% | [6]; at 3.7 µM -8% | [6]; [16] -70% | [6]; at 11.0 µM -13% | [6]; at 33.0 µM -11% | [6]; [17] 34% | [6]; at 50.0 µM 0.3% | [7]; at 1.2 µM 0% | [7]; at 3.7 µM 2% | [7]; at 11.0 µM 6% | [8]; at 1.2 µM -13% | [8]; at 3.7 µM -10% | [8]; at 11.0 µM -10% | [8]; at 33.0 µM 19% | [9]; [16] -150% | [9]; [17] 9% | [9]; at 50.0 µM 50.2% | [10]; at 1.2 µM -8% | [10]; at 3.7 µM -10% | [10]; at 11.0 µM -9% | [10]; at 33.0 µM 69%
active: [11]; at 33.0 µM 87% | [11]; at 100.0 µM 99% | [12]; at 100.0 µM 99% | [13]; at 100.0 µM 99% | [15]; at 50.0 µM 90.7% | [15]; at 100.0 µM 98% | [1]; [17] 95% | [1]; at 50.0 µM 75.2% | [1]; at 100.0 µM 99% | [2]; at 100.0 µM 99% | [4]; at 100.0 µM 97% | [6]; at 100.0 µM 90% | [7]; at 33.0 µM 73% | [7]; at 100.0 µM 100% | [8]; at 100.0 µM 99% | [10]; at 100.0 µM 99%
